Values joined by “and” are separate entries in the source; they are usually repeats but may differ in a detail not shown here. Equal values may be shown once. Records with an inconclusive call do not appear. Entries that show only a call come without a potency. Some structures have more than one record in an assay (separate samples or runs), and their calls can disagree. Active and inactive are the calls of the source. Unless noted, the call rests on the fitted dose curve; in most records, active means well fitted curve in the direction sought with a large enough effect in the repeat runs; inconclusive means weak or mixed curves; inactive means no such curve, though single readings can be large; an effect the other way counts as inactive or inconclusive.
Experiments:
[1] = qHTS assay to identify small molecule agonists of the hypoxia (HIF-1) signaling pathway - cell viability counter screen (AID 1224844; calls by dose curve; further: nearly all actives have a fitted effect of over 50% in size; further: potency means the concentration at half of the fitted maximal effect); settings: HRE-bla ME-180 viability, CellTiter-Glo luminescence, 17 h; series mostly up to 76.8 µM
Summary of the method: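 Cytotoxicity was measured in parallel with the HRE-driven beta-lactamase readout: after 17 hrs of compound exposure at 37C, HRE-bla ME-180 cells received CellTiter-Glo and luminescence was recorded 30 min later.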

[2] = qHTS assay to identify small molecule agonists of H2AX (AID 1224845; active means well fitted activation curve with a large enough effect in the signal ratio in the repeat runs, not every such curve was filed as active; the % refers to the signal ratio; further: potency means the concentration at half of the fitted maximal effect); settings: CHO-K1 phospho-H2AX Ser139 HTRF, 3 h; series mostly up to 154 µM
Summary of the method: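 Wild-type CHO-K1 cells, plated overnight, exposed 3hr at 37C to 15 concentrations (0.76% DMSO final). Lysed, then HTRF anti-pH2AX (S139) cryptate and anti-H2AX-d2 antibodies, 24 hr room temperature; 665/620 nm emission read.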

[3] = qHTS assay to identify small molecule agonists of the hypoxia (HIF-1) signaling pathway (AID 1224846; active means well fitted activation curve with a large enough effect in the signal ratio in the repeat runs, not every such curve was filed as active; the % refers to the signal ratio); settings: HRE-bla ME-180 cells, beta-lactamase ratio, 17 h; series mostly up to 76.8 µM
Summary of the method: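 Compounds from the Tox21 10K library, dissolved in DMSO, are tested for induction of a hypoxia response element–controlled beta-lactamase reporter in ME-180 cells. Exposure lasts 17 hrs at 37C after a 5 hr settling period, followed by CCF4-AM FRET substrate.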

[4] = qHTS assay to identify small molecule agonists of H2AX - cell viability counter screen (AID 1224847; calls by dose curve; further: nearly all actives have a fitted effect of over 30% in size; further: potency means the concentration at half of the fitted maximal effect); settings: CHO-K1 viability, CellTiter-Glo luminescence, 3 h; series mostly up to 154 µM
Summary of the method: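 We seed wild-type CHO-K1 cells overnight, treat them for 3 hr at 37C with compounds in 15-concentration series, and quantify remaining viability by CellTiter-Glo luminescence.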

[5] = qHTS assay to identify small molecule antagonists of the estrogen related receptor (ERR) signaling pathway from Tox21 library (AID 1224848); settings: ERR reporter cell line, luciferase antagonist mode, 18 h; series mostly up to 92.4 µM; further: nearly all actives have a fitted effect of over 50% in size; further: potency means the concentration at half of the fitted maximal effect
Summary of the method: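 Compounds dissolved in DMSO are pin-transferred onto ERR reporter cells (2,000 per well) that have settled for 6 h at 37 C. Plates then incubate 18 h at 37 C before ONE-Glo luciferase reagent and a luminescence read 30 min later.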

[6] = qHTS assay to identify small molecule agonists of the estrogen related receptor (ERR) signaling pathway from Tox21 library (AID 1224849; calls by dose curve; further: nearly all actives have a fitted effect of over 15% in size); settings: ERR reporter cell line, ONE-Glo luciferase, 18 h
Summary of the method: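 Cells carrying the ERR reporter were plated and allowed to settle for 6 h, exposed to library compounds for 18 h at 37 C, then lysed with ONE-Glo and luminescence measured.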

[7] = qHTS RealTime-Glo MT Cell Viability Assay in HepG2 cells - 24 hour (AID 1224867); settings: RealTime-Glo luminescence; series mostly up to 76.8 µM; further: nearly all actives have a fitted effect of over 50% in size; further: potency means the concentration at half of the fitted maximal effect
Summary of the method: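 HepG2 cells (600/well) were dispensed with RealTime-Glo reagents, incubated 5 h at 37 °C, then treated with compounds in DMSO for up to 40 h. Nonlytic NanoLuc luminescence reflecting viable cells was read at each stated time point.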

[8] = qHTS RealTime-Glo MT Cell Viability Assay in HEK293 cells - 32 hour (AID 1224868); settings: RealTime-Glo luminescence; series mostly up to 76.8 µM; further: nearly all actives have a fitted effect of over 50% in size; further: potency means the concentration at half of the fitted maximal effect
Summary of the method: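 HEK293 cells seeded with NanoLuc/prosubstrate reagent, rested 5 h at 37 C, then dosed and kept at 37 C up to 40 h. Nonlytic real-time luminescence from viable cells read at 0, 8, 16, 24, 32 and 40 h.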

[9] = A CellTox Green Cytotoxicity Assay to monitor cytotoxicity in HEK293 cells - 0 hour (AID 1224869); settings: CellTox Green fluorescence; series mostly up to 76.8 µM; further: nearly all actives have a fitted effect of over 50% in size; further: potency means the concentration at half of the fitted maximal effect
Summary of the method: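 Cells (HEK293, 600/well) and dye reagent are dispensed together. After 5 h at 37 C, 23 nL compound is pinned in. Plates stay at 37 C for 40 h with fluorescence read at 0h, 8h, 16h, 24h, 32h and 40h.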

[10] = qHTS RealTime-Glo MT Cell Viability Assay in HepG2 cells - 40 hour (AID 1224870); settings: RealTime-Glo luminescence; series mostly up to 76.8 µM; further: nearly all actives have a fitted effect of over 50% in size
Summary of the method: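 HepG2 cells (600/well) mixed with RealTime-Glo MT reagent, settled 5 h at 37 C/5% CO2 before compound addition. Nonlytic NanoLuc luminescence from viable-cell prosubstrate reduction read repeatedly during 40 h treatment at 37 C.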

Structure (SMILES) | Potency [1] | Potency [2] | outcome [3] | Potency [4] | Potency [5] | activity change, positive = activation ([6]; at 92.4 µM (top of the series)) | Potency [7] | Potency [8] | Potency [9] | activity change, positive = activation ([6]; at 42.5 µM (top of the series)) | Potency [10]
ClCC(Cl)CCl | inactive | inactive | inactive | inactive | inactive | 8.78% (inactive) and 5.09% (inactive) | inactive | inactive | inactive |  | 
OC(c1ccc(Cl)cc1)(c1cncnc1)c1ccccc1Cl (stereo not drawn) | inactive | 91.4 µM (active) and inactive | inactive | 115 µM (active) | 11.1 µM (active) and 54.5 µM (active) | -83.4% (inactive) and -41.2% (inactive) | 31.4 µM (active) | 6.27 µM (active) and 24.5 µM (active) | inactive |  | 
COP(=S)(OC)Oc1ccc(S(=O)(=O)N(C)C)cc1 | inactive | inactive | inactive | inactive | inactive | -12.4% (inactive) | inactive | inactive | inactive | -5.44% (inactive) | inactive
N#CCCCCC#N | inactive | inactive | inactive | inactive | inactive | 8.89% (inactive) and 3.44% (inactive) | inactive | inactive | inactive |  | inactive
O=C1CCCO1 | inactive | inactive | inactive | inactive | inactive | 3.83% (inactive) and -0.0508% (inactive) | inactive | inactive | inactive |  | inactive
Clc1ccc(C(Cl)(Cl)Cl)cc1 | inactive | inactive | inactive | inactive | inactive | -5.48% (inactive) and 0.497% (inactive) | inactive | inactive | inactive |  | inactive
O=P(OCCCl)(OCCCl)OCCCl | inactive | inactive | inactive | inactive | inactive | 1.87% (inactive) and 3.07% (inactive) | inactive | inactive | inactive |  | 
COc1ccc(C=O)cc1OC | inactive | inactive | inactive | inactive | inactive | -3.94% (inactive) and -4.02% (inactive) | inactive | inactive | inactive |  | 
CN(C)c1ccccc1 | inactive | inactive | inactive | inactive | inactive | -1.62% (inactive) and 6.09% (inactive) | inactive | inactive | inactive |  | inactive
Oc1ccc(Cl)cc1Cl | inactive | inactive | inactive | inactive | inactive | -0.925% (inactive) and -0.996% (inactive) | inactive | inactive | inactive |  | inactive
O=C1Nc2ccc(Cl)cc2C(c2ccccc2)=NC1O (stereo not drawn) | inactive | inactive | inactive | inactive | inactive | -20.3% (inactive) and -12.2% (inactive) | inactive | inactive | inactive |  | inactive
Nc1ccc2ccccc2c1 | inactive | inactive | inactive | inactive | inactive | 30.3% (active) | inactive | inactive | inactive |  | 
N#CC(c1ccccc1)c1ccccc1 | inactive | inactive | inactive | inactive | inactive | -14.8% (inactive) and -8.2% (inactive) | inactive | inactive | inactive |  | inactive
N#Cc1nn(-c2c(Cl)cc(C(F)(F)F)cc2Cl)c(N)c1S(=O)C(F)(F)F (stereo not drawn) | inactive | inactive | inactive | 101 µM (active) | 5.48 µM (active) and 11.9 µM (active) | -58.7% (inactive) | inactive | 22 µM (active) | inactive | -52.7% (inactive) | inactive
CCOP(=S)(OCC)OP(=S)(OCC)OCC | inactive | inactive | inactive | inactive | inactive | -12.2% (inactive) and -0.199% (inactive) | inactive | inactive | inactive |  | inactive
CCCCC(C#N)(Cn1cncn1)c1ccc(Cl)cc1 (stereo not drawn) | inactive | inactive | inactive | inactive | 48.4 µM (active) | -34.1% (inactive) and -20% (inactive) | inactive | inactive | inactive |  | 
CC(C)Nc1nc(Cl)nc(NC(C)C)n1 | inactive | inactive | inactive | inactive | inactive | 1.71% (inactive) and -9.11% (inactive) | inactive | inactive | inactive |  | inactive

Structure (SMILES) | Potency [1] | Potency [2] | outcome [3] | Potency [4] | Potency [5] | activity change, positive = activation ([6]; at 92.4 µM (top of the series)) | Potency [7] | Potency [8] | Potency [9] | activity change, positive = activation ([6]; at 42.5 µM (top of the series)) | Potency [10]
CNC(=O)Oc1cccc2c1OC(C)(C)C2 | inactive | inactive | inactive | inactive | inactive | 3.12% (inactive) and 1.27% (inactive) | inactive | inactive | inactive |  | inactive
COP(=S)(OC)Oc1ccc(Sc2ccc(OP(=S)(OC)OC)cc2)cc1 | inactive | inactive | inactive | inactive | 27.3 µM (active) and inactive | -40% (inactive) | inactive | inactive | inactive | -3.82% (inactive) | inactive
S=c1[nH]c2ccccc2[nH]1 | inactive | inactive | inactive | inactive | inactive | -4.19% (inactive) and 0.256% (inactive) | inactive | inactive | inactive |  | inactive
CCCCOCCOC(C)=O | inactive | inactive | inactive | inactive | inactive | 1.87% (inactive) and 10.2% (inactive) | inactive | inactive | inactive |  | inactive
Cc1cccc(N=Nc2ccc(N(C)C)cc2)c1 | inactive | inactive | inactive | 101 µM (active) | inactive | 234% (active) and 86.9% (active) | inactive |  | inactive |  | 
CCOP(=O)(OCC)OCC | inactive | inactive | inactive | inactive | inactive | -7.79% (inactive) and 1.86% (inactive) | inactive | inactive | inactive |  | 
Brc1ccc(Br)cc1 | inactive | inactive | inactive | inactive | inactive | 7.62% (inactive) and 5.83% (inactive) | inactive | inactive | inactive |  | 
CSc1nc(NC(C)C)nc(NC(C)C)n1 | inactive | inactive | inactive | inactive | inactive | -11% (inactive) and -12.6% (inactive) | inactive | inactive | inactive |  | 
CCCCOCC1CO1 (stereo not drawn) | inactive | inactive | inactive | inactive | inactive | 0.0042% (inactive) and -11% (inactive) | inactive | inactive | inactive and 19.5 µM (active) |  | inactive
O=S(=O)(O)C(F)(F)C(F)(F)C(F)(F)C(F)(F)C(F)(F)C(F)(F)C(F)(F)C(F)(F)F | 33 µM (active) and 49 µM (active) and 12.3 µM (active) | inactive | inactive | inactive | inactive | -7.99% (inactive) and -0.0044% (inactive) and -21.1% (inactive) | inactive | inactive | inactive |  | inactive
CN(C)P(=O)(N(C)C)N(C)C | inactive | inactive | inactive | inactive | inactive | 5.26% (inactive) and 10.2% (inactive) | inactive | inactive | inactive |  | inactive
Clc1cccc(Cl)c1 | inactive | inactive | inactive | inactive | inactive | -0.0986% (inactive) and 9.44% (inactive) | inactive | inactive | inactive |  | inactive
O=C(O)c1nn(Cc2ccc(Cl)cc2Cl)c2ccccc12 | inactive | inactive | inactive | inactive | inactive | -48% (inactive) | inactive | inactive | inactive | -5.39% (inactive) | 
Cn1c(-c2ccccc2)cc(-c2ccccc2)[n+]1C | inactive | inactive | inactive | inactive | 17.2 µM (active) and 21.7 µM (active) | -54.1% (inactive) and -52.6% (inactive) | inactive | 8.69 µM (active) and 24.5 µM (active) | inactive |  | inactive
O=[N+]([O-])/N=C1\NCCN1Cc1ccc(Cl)nc1 | inactive | inactive | inactive | inactive | inactive | -0.637% (inactive) | inactive | inactive | inactive | 0.753% (inactive) | 
CC(C)(O)C(=O)Nc1ccc([N+](=O)[O-])c(C(F)(F)F)c1 | inactive | inactive | inactive | 57.8 µM (active) and 73.6 µM (active) | 9.89 µM (active) and 17.8 µM (active) | -47.4% (inactive) | inactive | 25.1 µM (active) and 16 µM (active) | inactive | -39.6% (inactive) | inactive

From PubChem BioAssay (Tox21)
